Assay results reported in PubChem BioAssay (EPA / NIEHS).
Records with an inconclusive call do not appear. Active and inactive are the calls of the source. How the source made its calls, unless noted: active means hit-call score of the fitted dose curve at least 0.9, where 1 is the maximum; inactive means score below 0.9.

Assays:
[1] = read-out: Interleukin-1 alpha (IL1a), IL1A (gene 3552); assay: BSK_BE3C_IL1a: BioMAP Diversity Plus: BE3C Assay for Interleukin-1 alpha (IL1a) Biomarker Activity (AID 2283016); conditions: primary human bronchial epithelial cells; actives raise or lower the signal
Outline: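 ELISA read-out of IL-1a from human lung bronchial epithelial primary cells, 24 h post-dose. Gain or loss of signal fitted relative to DMSO negative control.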

[2] = read-out: Monocyte Chemoattractant Protein-1 (MCP1), CCL2 (gene 6347); assay: BSK_3C_MCP1: BioMAP Diversity Plus: 3C Assay for Monocyte Chemoattractant Protein-1 (MCP1) Biomarker Activity (AID 2283017); conditions: primary human endothelial cells (HUVEC); actives raise or lower the signal
Outline: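 Primary human umbilical vein endothelial cells (3C system) were exposed to test chemical for 24 h, after which MCP-1 was quantified by ELISA. Activity was fitted bidirectionally against DMSO as negative control and baseline.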

[3] = read-out: Monocyte Chemoattractant Protein-1 (MCP1), CCL2 (gene 6347); assay: BSK_4H_MCP1: BioMAP Diversity Plus: 4H Assay for Monocyte Chemoattractant Protein-1 (MCP1) Biomarker Activity (AID 2283018); conditions: primary human endothelial cells (HUVEC); actives raise or lower the signal
Outline: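 HUVEC primary cells, 24 h post-dose, MCP-1 by ELISA. Gain or loss of signal fitted bidirectionally vs DMSO baseline. Cytotoxicity: SRB stain (0.1% after 10% TCA fixation), read 560 nm, parallel cultures.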

[4] = read-out: Human Leukocyte Antigen - DR isotype (HLADR), HLA-DRA (gene 3122); assay: BSK_3C_HLADR: BioMAP Diversity Plus: 3C Assay for Human Leukocyte Antigen - DR isotype (HLADR) Biomarker Activity (AID 2283019); conditions: primary human endothelial cells (HUVEC); actives raise or lower the signal
Outline: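 Primary human umbilical vein endothelial cells (3C system) were dosed with compound and cell-surface HLA-DR was quantified by ELISA at 24 h. Activity was fitted bidirectionally against DMSO as negative control and baseline.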

[5] = read-out: Interleukin-8 (IL8), CXCL8 (gene 3576); assay: BSK_3C_IL8: BioMAP Diversity Plus: 3C Assay for Interleukin-8 (IL8) Biomarker Activity (AID 2283020); conditions: primary human endothelial cells (HUVEC); actives raise or lower the signal
Outline: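 HUVEC, 3C stimulation; 24 h compound exposure; IL-8 read by ELISA; gain or loss of signal fitted relative to DMSO control.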

[6] = read-out: Monokine induced gamma interferon (MIG), CXCL9 (gene 4283); assay: BSK_3C_MIG: BioMAP Diversity Plus: 3C Assay for Monokine induced gamma interferon (MIG) Biomarker Activity (AID 2283021); conditions: primary human endothelial cells (HUVEC); actives raise or lower the signal;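 on AC50: MIG protein level measured by immunoassay in the treated endothelial cultures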
Outline: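 HUVEC, 3C system; 24 h chemical exposure; MIG by ELISA; bidirectional fit vs DMSO baseline.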

[7] = molecular target: human Vitamin D Receptor (VDR), VDR (gene 7421) (UniProt P11473); assay: ATG_VDR_TRANS: Attagene TRANS-FACTORIAL HepG2 Assay for human Vitamin D Receptor (VDR) (AID 2283022; active means hit-call score of the fitted dose curve at least 0.9, where 1 is the maximum)
Outline: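 HepG2 cells were transiently transfected with multiple GAL4-UAS reporter units, so signal reflects exogenous chimeric receptor-Gal4 activity. After 24 h compound exposure, reporter mRNA was measured by RT-PCR, fluorescent labelling and capillary electrophoresis, fitted for gain of signal versus DMSO.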

[8] = BSK_3C_SRB: Viability Assessment in the BioMAP Diversity Plus: 3C Assay (AID 2283023); conditions: primary human endothelial cells (HUVEC);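 further: fitted both ways against DMSO so a hit may be signal rise or drop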
Outline: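 Primary human umbilical vein endothelial cells in the 3C system were read 24 h after compound dosing. Total protein was stained with 0.1% sulforhodamine B after 10% TCA fixation and read at 560 nm, with bidirectional fitting against DMSO as baseline.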

[9] = read-out: Matrix Metallopeptidase 1 (MMP1), MMP1 (gene 4312); assay: BSK_BE3C_MMP1: BioMAP Diversity Plus: BE3C Assay for Matrix Metallopeptidase 1 (MMP1) Biomarker Activity (AID 2283024); conditions: primary human bronchial epithelial cells; actives raise or lower the signal
Outline: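 ELISA read-out of MMP1 in human lung bronchial epithelial primary cultures, 24 h post-dose; bidirectional curve fit vs DMSO baseline, gain or loss of signal scored.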

[10] = BSK_3C_Vis: BioMAP Diversity Plus: 3C Assay for Morphology Visualization (AID 2283025); conditions: primary human endothelial cells (HUVEC);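 further: fitted both ways so gain or loss versus DMSO counts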;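 on AC50: light microscopy image of cell morphology used as background control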
Outline: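 HUVEC, 3C system; light microscopy of morphology at 24 h post-dose. Bidirectional fit vs DMSO baseline. Secondary readout, background-control function.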

[11] = read-out: Pselectin, SELP (gene 6403); assay: BSK_4H_Pselectin: BioMAP Diversity Plus: 4H Assay for Pselectin Biomarker Activity (AID 2283026); conditions: primary human endothelial cells (HUVEC); actives raise or lower the signal
Outline: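 HUVEC, 24 h chemical exposure; P-selectin read by ELISA. Bidirectional curve fit vs DMSO baseline; gain or loss of signal scored.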

[12] = BSK_4H_SRB: Viability Assessment in the BioMAP Diversity Plus: 4H Assay (AID 2283027); conditions: primary human endothelial cells (HUVEC);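 further: cells exposed to compound for 24 h before staining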;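 on AC50: curves fitted both ways versus DMSO so AC50 may be loss or gain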
Outline: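 HUVEC, 24 h post-dose; 10% TCA fix, 0.1% SRB stain, A560 nm. Total protein = overt cytotoxicity, parallel to biomarker read. Bidirectional fit vs DMSO baseline.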

[13] = BSK_BE3C_SRB: Viability Assessment in the BioMAP Diversity Plus: BE3C Assay (AID 2283028); conditions: primary human bronchial epithelial cells
Outline: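 Human primary bronchial epithelial cells were exposed to test chemicals for 24 h. Total protein in parallel cultures was then measured by staining with 0.1% sulforhodamine B after 10% TCA fixation, with absorbance read at 560 nm. Activity was fitted bidirectionally against DMSO.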

[14] = read-out: Thrombomodulin, THBD (gene 7056); assay: BSK_3C_Thrombomodulin: BioMAP Diversity Plus: 3C Assay for Thrombomodulin Biomarker Activity (AID 2283029); conditions: primary human endothelial cells (HUVEC); actives raise or lower the signal
Outline: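 HUVEC, 3C conditions; compound 24 h; thrombomodulin by ELISA; bidirectional curve fit vs DMSO baseline; parallel SRB total-protein staining for cytotoxicity.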

[15] = read-out: Urokinase-type plasminogen activator receptor (uPAR), PLAUR (gene 5329); assay: BSK_4H_uPAR: BioMAP Diversity Plus: 4H Assay for Urokinase-type plasminogen activator receptor (uPAR) Biomarker Activity (AID 2283030); conditions: primary human endothelial cells (HUVEC); actives raise or lower the signal
Outline: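 Primary human umbilical vein endothelial cells were exposed to chemical for 24 h before cell-surface uPAR was quantified by ELISA. Activity was fitted bidirectionally against the DMSO negative control baseline.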

[16] = read-out: Vascular endothelial growth factor receptor 2 (Homo sapiens) (UniProt P35968); assay: BSK_4H_VEGFRII: BioMAP Diversity Plus: 4H Assay for Vascular endothelial growth factor receptor 2 (VEGFR2) Biomarker Activity (AID 2283031); conditions: primary human endothelial cells (HUVEC); actives raise or lower the signal;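 on AC50: cell-surface VEGFR2 protein level quantified by ELISA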
Outline: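 Primary human umbilical vein endothelial cells in the BioMAP 4H system were dosed with test chemical, and 24 h later VEGFRII was measured by ELISA. Activity was fitted bidirectionally against DMSO as negative control and baseline.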

[17] = read-out: Human Leukocyte Antigen - DR isotype (HLADR), HLA-DRA (gene 3122); assay: BSK_BE3C_HLADR: BioMAP Diversity Plus: BE3C Assay for Human Leukocyte Antigen - DR isotype (HLADR) Biomarker Activity (AID 2283032); conditions: primary human bronchial epithelial cells; actives raise or lower the signal
Outline: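 Primary human bronchial epithelial cells (BE3C); 24 h chemical exposure; HLA-DR by ELISA; bidirectional curve fit vs DMSO baseline.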

[18] = read-out: Vascular cell adhesion molecule 1 (VCAM1), VCAM1 (gene 7412); assay: BSK_4H_VCAM1: BioMAP Diversity Plus: 4H Assay for Vascular cell adhesion molecule 1 (VCAM1) Biomarker Activity (AID 2283033); conditions: primary human endothelial cells (HUVEC); actives raise or lower the signal
Outline: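 HUVEC, 24 h post-dose; VCAM-1 by ELISA. Bidirectional curve fit vs DMSO baseline. Parallel SRB total-protein stain (0.1% SRB after 10% TCA fixation, 560 nm) for cytotoxicity.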

[19] = read-out: Interferon-gamma inducible Protein 10 (IP10), CXCL10 (gene 3627); assay: BSK_BE3C_IP10: BioMAP Diversity Plus: BE3C Assay for Interferon-gamma inducible Protein 10 (IP10) Biomarker Activity (AID 2283034); conditions: primary human bronchial epithelial cells; actives raise or lower the signal
Outline: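 ELISA readout of IP-10 in BE3C system: primary human bronchial epithelial cells, 24 h post-dosing; bidirectional curve fit vs DMSO baseline.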

[20] = read-out: Monokine induced gamma interferon (MIG), CXCL9 (gene 4283); assay: BSK_BE3C_MIG: BioMAP Diversity Plus: BE3C Assay for Monokine induced gamma interferon (MIG) Biomarker Activity (AID 2283035); conditions: primary human bronchial epithelial cells; actives raise or lower the signal;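 further: MIG protein measured by ELISA in BE3C cultures after 24 h of dosing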
Outline: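 Dose cells (human primary bronchial epithelial), incubate 24 h, quantify MIG by ELISA, then fit concentration–response in both directions relative to DMSO control.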

Measured: AC50

human Vitamin D Receptor (VDR), VDR (gene 7421), sequence (P11473 whole entry, looked up, the tested form may be a part): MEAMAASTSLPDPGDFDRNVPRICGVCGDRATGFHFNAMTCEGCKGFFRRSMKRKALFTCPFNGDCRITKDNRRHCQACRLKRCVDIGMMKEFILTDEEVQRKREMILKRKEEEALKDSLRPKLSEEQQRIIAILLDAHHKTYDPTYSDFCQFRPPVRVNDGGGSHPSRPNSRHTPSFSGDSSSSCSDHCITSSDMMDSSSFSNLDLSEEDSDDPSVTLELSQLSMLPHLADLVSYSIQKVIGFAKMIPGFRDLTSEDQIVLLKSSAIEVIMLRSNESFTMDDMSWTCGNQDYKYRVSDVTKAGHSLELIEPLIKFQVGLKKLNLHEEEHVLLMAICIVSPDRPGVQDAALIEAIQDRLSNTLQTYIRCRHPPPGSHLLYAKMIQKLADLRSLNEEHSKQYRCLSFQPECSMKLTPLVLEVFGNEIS

COc1ccc2sc(C(=O)Nc3nnn[nH]3)c(OC(C)C)c2c1
active: [1] 12.2 µM | [2] 12.3 µM | [3] 26.9 µM | [4] 7.28 µM | [5] 17.9 µM | [6] 16.1 µM | [8] 12.5 µM | [9] 14.2 µM | [10] 21.9 µM | [11] 4.45 µM | [12] 20 µM | [15] 12.7 µM | [16] 17.6 µM | [17] 19.9 µM | [19] 19.9 µM
inactive: [7] | [13] | [14] | [18] | [20]

Cc1ccc(N)cc1O
not listed: [18]
inactive: all other assays above

NC(=O)NO
not listed: [9]
inactive: all other assays above

CN(C)c1ccc(N=NS(=O)(=O)O)cc1
active: [18] 8.31 µM
not listed: [9]
inactive: all other assays above

COc1ccc(-n2nc(C(F)F)cc2-c2ccc(S(C)=O)cc2)cc1 (configuration not stated)
not listed: [15] | [18]
inactive: all other assays above

CCn1nc(Cc2ccccc2)cc1C1CCN(C[C@H]2C[C@H](N(C)[C@@H](C(=O)O)C(C)C)C[C@@H]2c2cccc(F)c2)CC1
not listed: [11] | [18]
inactive: all other assays above

O=C1CCCCCN1
not listed: [9]
inactive: all other assays above
